# A selection: hits, their analogues and other compounds. The true share with any hit is near 3.8%.
# NTR1 ag – agonists of human NTR1, primary screen, imaging, U2OS cells, beta-arrestin-GFP, high content. NTR1-U2OS beta-arrestin-GFP spot imaging, agonist mode. AID 493036, 2011. Neurotensin receptor type 1 (Homo sapiens), P30989. 0.17% of 330,000 active. activation, % at 20 µM;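 active = activation at or above 40% of the spot to cytoplasm intensity ratio, with at least 20 cells analyzed; inconclusive = wells under 20 cells, flagged as cytotoxic or low count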;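 note: 0% = DMSO without peptide and 100% = 100 nM NTR1 peptide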
# Target sequence (P30989 whole entry, looked up): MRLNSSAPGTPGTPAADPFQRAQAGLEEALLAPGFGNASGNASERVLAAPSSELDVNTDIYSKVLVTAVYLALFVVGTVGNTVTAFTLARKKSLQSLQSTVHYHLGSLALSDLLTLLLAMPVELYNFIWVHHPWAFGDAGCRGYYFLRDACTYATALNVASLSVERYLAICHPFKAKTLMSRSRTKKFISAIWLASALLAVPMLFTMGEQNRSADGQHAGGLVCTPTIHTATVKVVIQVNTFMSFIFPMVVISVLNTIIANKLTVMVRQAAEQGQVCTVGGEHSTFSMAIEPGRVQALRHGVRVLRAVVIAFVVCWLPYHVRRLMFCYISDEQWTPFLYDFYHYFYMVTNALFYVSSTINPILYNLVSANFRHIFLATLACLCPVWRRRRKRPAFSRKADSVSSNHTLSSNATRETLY
# Jurkat NFkB inh – inhibitors of induced NF-kB luciferase reporter, primary screen, TCR NF-kB activation inhibitor project, cell-based, luminescence, uHTS; Jurkat, PMA/ionomycin-induced NF-kB luciferase reporter; inhibition, % at 4 µM; 0.53% of 330,000 active; AID 435003, 2010; in the data active = inhibition above about 50%
# Mdm2-MdmX inh – inhibitors of human Mdm2-MdmX association, primary screen, cell-based, luminescence, split luciferase, SaOS-2, uHTS. inhibition, % at 8 µM. 3% of 330,000 active. AID 485346, 2010. SaOS-2 split-luciferase Mdm2/MdmX complementation;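 active = inhibition of at least 50% at 8 µM in the primary screen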
# 697 NFkB inh – inhibitors of PMA/ionomycin-induced NF-kB reporter, 697 cells, primary screen, B-cell NF-kB inhibitor project, cell-based, luminescence, uHTS; 697 B-cell NF-kB luciferase reporter, 16 h; inhibition, % at 4 µM; 0.33% of 330,000 active; in the data active = inhibition above about 35%
# Beta apoptosis – inhibitors of cytokine-induced beta cell apoptosis, primary screen, luminescence; AID 435005, 2010; 0.8% of 300,000 active; protection from apoptosis, % (test concentration not listed); INS-1E cytokine-induced death, ATP luminescence, 48 h; percent of positive-control rescue, neutral wells zero;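 active = Every replicate reaches about 75%, or at least half do and their mean reaches it too, limit read from the data; inconclusive = At least half of replicates reach the limit but their mean does not; inactive = Under half of replicates reach the limit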;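 note: 0% = cytokine-treated negative control wells and 100% = positive control rescue; higher means more ATP so stronger rescue from cytokine killing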
# A1 inh – caspase 3/7 activation in MEF A1-2A-BIM cells, primary screen, A1 inhibitor project, cell-based, luminescence, HTS; Caspase-Glo 3/7 luminescence, 3 h; percent of clofoctol response, vehicle zero; caspase activation, % (concentration not given with the values); 0.066% of 330,000 active; AID 2462, 2010;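 active = over half of replicate activation scores above 10%, or exactly half above 10 with the replicate mean above 10; inconclusive = replicate mean below 10 yet half the replicates above 10; inactive = over half of replicates below 10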
# Jurkat NFkB conf – PMA/ionomycin-induced NF-kB reporter inhibitors, Jurkat retest, confirmation, T-cell NF-kB inhibitor project, cell-based, luminescence, single concentration. AID 435020, 2010. shares compounds with Jurkat NFkB inh. Jurkat NF-kB luciferase, 16 h. inhibition, % at 4 µM. 27% of 2,700 active;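 active = inhibition reaching about 45% at 4 µM in either replicate, limit read from the data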;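 note: plate controls were PMA/ionomycin stimulated DMSO wells for no effect and unstimulated DMSO wells for full effect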
# 697 NFkB conf – PMA/ionomycin-induced NF-kB reporter inhibitors, 697 retest, confirmation, B-cell NF-kB inhibitor project, cell-based, luminescence, single concentration; shares compounds with 697 NFkB inh; 697 B-cell NF-kB luciferase, 16 h; inhibition, % at 4 µM; 35% of 2,000 active; AID 449746, 2010; in the data active = inhibition mostly above about 28%, no sharp cut-off; inactive = mostly below about 22%
# Mdm2-MdmX conf – Mdm2-MdmX complex disruptors, retested hits, confirmation, luminescence, single concentration; shares compounds with Mdm2-MdmX inh; Mdm2-MdmX binding, luminescent assay; inhibition, % at 8 µM; 55% of 10,000 active; AID 489028, 2010; in the data active = inhibition above about 40%
# Full FLuc ctr – full-length luciferase signal inhibition, confirmation, counter-screen for Mdm2/MdmX interaction inhibitor project, cell-based, single concentration, SaOS-2. SaOS-2 full-length luciferase counterscreen, luminescence. inhibition, % at 8 µM. shares compounds with Mdm2-MdmX inh. 77% of 6,200 active;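 active = mean inhibition at 8 µM reaching about 37%, which flags the compound as non-specific, limit read from the data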;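 note: p53-null SaOS-2 cells with luciferase driven by a doxycycline-inducible promoter; compound on cells about two nights before reading with doxycycline added after day one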
# Numbers without * were called inactive; i = inactive; ? = inconclusive; . = not tested or not shown.
SMILES,NTR1 ag,Jurkat NFkB inh,Mdm2-MdmX inh,697 NFkB inh,Beta apoptosis,A1 inh,Jurkat NFkB conf,Mdm2-MdmX conf,Full FLuc ctr,others
CCOc1ccc(S(=O)(=O)NCc2ccccn2)cc1NC(=O)c1ccccc1F,-2,54*,57*,11,7,0,45,53*,72*,
COc1cc(OC)cc(C(=O)Nc2ccc(N3CCN(C(=O)c4cccs4)CC3)cc2)c1,1,64*,63*,-63,19,1,20,70*,69*,
CCc1ccc(NC(=O)c2noc3c2CCCCC3)cc1,3,-245,-169,-224,0,-1,-146,.,.,
COc1ccc(Nc2nc(-c3sc(C)nc3C)cs2)cc1,2,51*,50*,-70,36,-1,42,45*,61*,
C=C1/C=C(\C)[C@](C)(O)C[C@H](O)CC(=O)[C@H](O)[C@@H](O)[C@H](C)C[C@H](C)OC(=O)/C(C)=C/CC/C=C/[C@@H]2O[C@H]2C[C@H](C)C1,3,57*,97*,37*,92*,15*,12,-28,.,697 NFkB conf=17
CCN(Cc1ccccc1)c1ccc(/C=N/N=C(N)N)cc1,18,61*,98*,-37,.,0,13,100*,58*,
S=C(Nc1ccc(-c2nc3ccccc3[nH]2)cc1)Nc1cccnc1,-2,-87,-55,-251,14,-3,.,.,.,697 NFkB conf=-281
Cc1ccc2c(c1)c1c3n2CCCNC3CCC1 (stereo not given),-1,11,22,0,-1,-1,.,.,.,
O=C1C=CCC(/C=C/c2ccccc2)O1 (stereo not given),6,100*,61*,-165,-5,-1,96*,48*,12,
CC1=C(/C=C/C(C)=C/C=C/C(C)=C/C(=O)Nc2ccc(O)cc2)C(C)(C)CCC1,16,63*,87*,-246,-1,0,-10,8,.,
COc1ccc(-c2n[nH]c(C)c2-c2ccc(Cl)cc2)c(O)c1,14,9,30,-15,18,0,.,.,.,
COC(=O)c1ccccc1NC(=O)c1cc(-c2ccco2)on1,0,-13,-6,4,-1,0,.,.,.,
CCn1c(/C=C/Nc2ccccc2)[n+](CC)c2cc(Cl)c(Cl)cc21,7,70*,98*,-11,4,-1,-3,28,.,
COc1ccccc1N1CCN(C2CCCN(C(=O)CCn3cncn3)C2)CC1 (stereo not given),0,5,13,2,-7,1,.,.,.,
Cc1cc(-c2ccc3c(c2)COc2c4ccccc4nn2-3)on1,1,-179,-93,-178,6,-12,-72,.,.,
Cc1cc(C)c(NC(=O)CCN2C(=O)c3ccccc3S2(=O)=O)c(C)c1,1,-1,6,12,1,0,.,.,.,
CCOC(=O)c1sc2nc3c(cc2c1N)COC(C(C)C)C3 (stereo not given),0,-254,41,-431,1,-5,-71,.,.,697 NFkB conf=-348
O=C(COc1ccc(Cl)cc1Cl)N/N=C1\CCCc2ccccc21,10,-9,13,1,.,-2,.,.,.,
O=C1C(Cl)=C(Nc2ccccc2)C(=O)c2ccccc21,.,.,.,.,66,-1,.,.,.,

# Bioassay records: PubChem, several laboratories
